Inconclusive results are not listed. Activity calls are given as the source filed them. Unless noted, the call rests on the fitted dose curve; in most records, active means well fitted curve in the direction sought with a large enough effect; inconclusive means small, poorly fitted or top-dose-only effect, or another doubt; inactive means no such curve, though single readings can be large; an effect the other way counts as inactive or inconclusive.
How the values were obtained:
[1] = qHTS for differential inhibitors of proliferation of Plasmodium falciparum line Dd2 (AID 1882); conditions: Potency: Plasmodium falciparum Dd2 proliferation inhibition; further: nearly all actives have a fitted effect of over 65% in size; further: potency means the concentration at half of the fitted maximal effect
Summary of the method: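 Dd2-infected erythrocytes (0.3% parasitemia, 2.5% hematocrit final) incubated with compound 72 h at 37 C, 5% CO2; lysed with saponin/Triton buffer containing SYBR Green I, incubated overnight in the dark, then read by fluorescence (485/535 nm). Normalized to 0.29 uM artemisinin and DMSO.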

[2] = qHTS for differential inhibitors of proliferation of Plasmodium falciparum line W2 (AID 1883); conditions: Potency: Plasmodium falciparum W2 proliferation inhibition;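 further: parasites grown with compound for 72 h before lysis and staining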; further: potency means the concentration at half of the fitted maximal effect
[3] = biological target: Ferritin light chain (Equus caballus) (UniProt P02791); assay: qHTS Validation Assay for Identification of Novel General Anesthetics (AID 2323); further: series mostly up to about 77 µM
Ferritin light chain (Equus caballus), sequence (P02791 2-175 limits assumed): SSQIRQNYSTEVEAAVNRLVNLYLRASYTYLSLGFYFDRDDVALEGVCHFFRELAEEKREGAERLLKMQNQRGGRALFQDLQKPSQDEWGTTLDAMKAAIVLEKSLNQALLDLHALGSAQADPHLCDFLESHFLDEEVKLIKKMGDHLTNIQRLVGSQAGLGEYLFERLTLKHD
Summary of the method: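 Horse-spleen apoferritin (10 uM) in PBS with 50% saturated 1-aminoanthracene; compounds pin-transferred, 10 min at room temperature. Fluorescence read at 380/535 nm, normalized to free 1-AMA and 1-AMA/apoferritin values; four-parameter Hill fit.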

[4] = biological target: ATP-dependent DNA helicase Q1 (Homo sapiens) (UniProt P46063); assay: qHTS Validation Assay for Inhibitors of RecQ-Like Dna Helicase 1 (RECQ1) (AID 2353)
Summary of the method: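 50 nM RECQ1T1 preincubated 15 min with compound in Tris pH 8.0 buffer with MgCl2, DTT, Tween-20 and 2.5 ug/ml poly(dI-dC); started with 200 nM TAMRA/BHQ-2 forked duplex and 2 mM ATP. Unwinding read as fluorescence (525/598 nm), two reads 2 h apart.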

[5] = Cytometric Cell-Based qHTS for Inhibitors of the mTORC1 Signaling Pathway in MEF (Tsc2-/-, p53-/-) Cells (AID 2660);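 further: Tsc2 and p53 null MEFs carrying empty vector with compound for 24 h; percent of cells above a phospho-rpS6 to PI ratio cutoff in each well; series mostly up to about 38 µM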
Summary of the method: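 Immunofluorescence qHTS of rpS6 Ser235/236 phosphorylation: MEFs (Tsc2-/-, p53-/-) treated 24 h, 37 C, in DMEM + 10% FBS. Alexa-488 signal normalized to PI count, referenced to rapamycin (7.5 nM) and DMSO; PI cell number recorded for viability.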

[6] = High Content Imaging Cell-Based qHTS for Inhibitors of the mTORC1 Signaling Pathway in MEF (Tsc2-/-, p53-/-) Cells (AID 2666);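 further: percent of cells scored positive for phospho-rpS6 Ser235/236 immunostaining by imaging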
Summary of the method: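 Cells were plated, dosed with compound after 24 hrs, and incubated another 24 hrs at 37 degree Celsius. Fixed cells were immunostained for phospho-rpS6 Ser235/236 and counterstained, and the normalized signal was scored as % active cells against rapamycin and DMSO controls.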

[7] = High Content Imaging Cell-Based qHTS for Inhibitors of the mTORC1 Signaling Pathway in MEF Cells (AID 2667);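 further: Tsc2-/- p53-/- MEFs stably re-expressing wild-type Tsc2 exposed 24 h; series mostly up to about 38 µM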
Summary of the method: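 Immunofluorescence for rpS6 phosphorylation in MEFs of Tsc2-/-, p53-/- background rescued with WT Tsc2. Compound exposure lasted 24 hrs. Inhibition was scored against rapamycin-treated control wells.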

[8] = Validation screen for small molecules that induce DNA re-replication in MCF 10A normal breast cells (AID 463097); further: nearly all actives have a fitted effect of over 60% in size
Summary of the method: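 MCF 10A cells exposed to compound 48 hr at 37 C, 5% CO2, then Hoechst-stained 40 min. Laser-scanning imaging of nuclear DNA content (405 nm ex, 500-530 nm em); re-replication scored as rise in nuclei with elevated fluorescence intensity.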

[9] = biological target: Ubiquitin carboxyl-terminal hydrolase 2 (Homo sapiens) (UniProt O75604); assay: qHTS Validation Assay for Inhibitors of Ubiquitin-specific Protease USP2a Using CHOP2 as the Reporter (AID 463106)
Ubiquitin carboxyl-terminal hydrolase 2 (Homo sapiens), sequence (O75604 whole entry, looked up): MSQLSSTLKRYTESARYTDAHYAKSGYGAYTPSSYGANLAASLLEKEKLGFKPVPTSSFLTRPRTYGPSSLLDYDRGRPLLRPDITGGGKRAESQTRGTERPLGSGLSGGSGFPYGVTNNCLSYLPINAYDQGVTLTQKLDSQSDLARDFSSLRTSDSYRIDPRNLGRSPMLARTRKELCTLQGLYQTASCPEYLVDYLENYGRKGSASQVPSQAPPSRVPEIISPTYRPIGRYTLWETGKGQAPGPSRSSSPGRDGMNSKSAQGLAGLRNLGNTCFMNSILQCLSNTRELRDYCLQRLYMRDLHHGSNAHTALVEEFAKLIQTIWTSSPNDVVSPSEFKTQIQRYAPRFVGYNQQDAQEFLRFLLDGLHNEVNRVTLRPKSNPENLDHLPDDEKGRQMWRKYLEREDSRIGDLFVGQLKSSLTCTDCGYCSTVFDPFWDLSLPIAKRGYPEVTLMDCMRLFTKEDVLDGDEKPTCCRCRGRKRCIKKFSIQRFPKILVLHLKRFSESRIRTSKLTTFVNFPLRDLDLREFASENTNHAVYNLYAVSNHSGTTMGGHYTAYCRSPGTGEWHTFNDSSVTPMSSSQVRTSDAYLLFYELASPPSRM
Summary of the method: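 10nM USP2 core + cpd, 30min RT; add 25nM Ub-CHOP2/25nM substrate; 60min RT; FI 485/531nm. Buffer Tris pH 8.0, CaCl2, BME, CHAPS. Norm. to NEM = 100% inhibition; time-zero read flags fluorescent artifacts.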

[10] = biological target: DNA polymerase III PolC-type (Bacillus subtilis (strain 168)) (UniProt P13267); assay: qHTS Validation Assay for the Inhibitors of DNA Replication in Gram-Positive Bacteria (AID 485295);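 further: PicoGreen fluorescence of double-stranded DNA made on primed circular M13 template; series mostly up to about 57 µM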
DNA polymerase III PolC-type (Bacillus subtilis (strain 168)), sequence (P13267 whole entry, looked up): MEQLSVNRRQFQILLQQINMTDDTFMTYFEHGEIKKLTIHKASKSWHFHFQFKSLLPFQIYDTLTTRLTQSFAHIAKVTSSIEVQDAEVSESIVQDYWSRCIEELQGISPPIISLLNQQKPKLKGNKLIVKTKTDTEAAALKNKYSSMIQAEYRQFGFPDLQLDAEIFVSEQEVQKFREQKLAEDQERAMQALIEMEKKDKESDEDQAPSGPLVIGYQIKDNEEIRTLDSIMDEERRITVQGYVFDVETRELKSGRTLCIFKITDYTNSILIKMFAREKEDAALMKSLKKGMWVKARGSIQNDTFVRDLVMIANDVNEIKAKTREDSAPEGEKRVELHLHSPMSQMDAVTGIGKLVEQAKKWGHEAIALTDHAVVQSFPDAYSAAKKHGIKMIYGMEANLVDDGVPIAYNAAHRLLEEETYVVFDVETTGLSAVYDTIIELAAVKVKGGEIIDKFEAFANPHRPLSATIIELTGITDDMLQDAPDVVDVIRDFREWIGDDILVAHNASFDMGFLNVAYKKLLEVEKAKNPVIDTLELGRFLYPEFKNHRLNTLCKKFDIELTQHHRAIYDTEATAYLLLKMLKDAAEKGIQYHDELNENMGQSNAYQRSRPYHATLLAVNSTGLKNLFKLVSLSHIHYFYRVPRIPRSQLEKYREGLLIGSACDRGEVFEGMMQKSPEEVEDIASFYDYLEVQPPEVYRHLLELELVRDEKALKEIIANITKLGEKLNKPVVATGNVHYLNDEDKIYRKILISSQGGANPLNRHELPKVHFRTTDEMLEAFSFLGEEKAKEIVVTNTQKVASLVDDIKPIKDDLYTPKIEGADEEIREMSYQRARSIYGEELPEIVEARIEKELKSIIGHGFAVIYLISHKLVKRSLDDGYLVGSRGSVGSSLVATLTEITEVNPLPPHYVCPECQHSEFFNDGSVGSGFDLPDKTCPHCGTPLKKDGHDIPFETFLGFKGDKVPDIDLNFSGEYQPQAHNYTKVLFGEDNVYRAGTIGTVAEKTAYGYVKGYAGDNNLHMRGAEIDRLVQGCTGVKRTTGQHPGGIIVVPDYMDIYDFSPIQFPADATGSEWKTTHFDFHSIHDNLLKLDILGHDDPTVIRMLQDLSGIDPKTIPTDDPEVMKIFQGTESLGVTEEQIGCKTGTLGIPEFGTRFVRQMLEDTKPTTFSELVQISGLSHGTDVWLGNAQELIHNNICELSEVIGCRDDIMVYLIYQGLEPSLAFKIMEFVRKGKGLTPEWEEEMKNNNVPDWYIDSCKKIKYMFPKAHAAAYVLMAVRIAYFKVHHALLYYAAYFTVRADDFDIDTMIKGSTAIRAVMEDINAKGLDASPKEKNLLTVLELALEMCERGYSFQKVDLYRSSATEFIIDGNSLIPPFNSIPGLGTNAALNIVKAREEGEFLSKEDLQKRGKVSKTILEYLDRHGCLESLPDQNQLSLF
Summary of the method: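 Reconstituted B. subtilis Pol III holoenzyme (PolC, beta clamp, SSB, primase) preincubated with compound, then M13Gori single-stranded circular template with dNTPs/NTPs added; room temperature reaction. Stopped with EDTA/PicoGreen; dsDNA fluorescence read, EDTA as full-inhibition control.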

[11] = biological target: Tumor susceptibility gene 101 protein (Homo sapiens) (UniProt Q99816); assay: qHTS Validation Assay for Iinhibitors of HIV-1 Budding by Blocking the Interaction of PTAP/TSG101 (AID 485342; calls by dose curve)
Tumor susceptibility gene 101 protein (Homo sapiens), sequence (Q99816 whole entry, looked up, the tested form may be a part): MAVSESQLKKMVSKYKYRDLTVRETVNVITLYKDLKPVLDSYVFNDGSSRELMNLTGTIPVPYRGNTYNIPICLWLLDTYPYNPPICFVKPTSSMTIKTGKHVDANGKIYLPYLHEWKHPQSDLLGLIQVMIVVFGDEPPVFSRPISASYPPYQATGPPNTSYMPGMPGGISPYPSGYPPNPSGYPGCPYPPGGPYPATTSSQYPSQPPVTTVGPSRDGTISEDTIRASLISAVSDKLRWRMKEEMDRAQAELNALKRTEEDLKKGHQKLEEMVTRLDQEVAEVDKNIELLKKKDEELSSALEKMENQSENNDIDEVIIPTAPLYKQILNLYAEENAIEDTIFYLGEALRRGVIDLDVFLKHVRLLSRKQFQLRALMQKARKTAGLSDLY
Summary of the method: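 Tsg101 binding domain (10 uM) with FITC-labeled PTAP peptide (50 nM) in HEPES pH 7.5 buffer, 20 min at r.t. with compounds. Binding measured by fluorescence polarization.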

[12] = biological target: ATP-dependent 6-phosphofructokinase (Trypanosoma brucei brucei) (UniProt O15648); assay: qHTS Validation Assay to Find Inhibitors of T. brucei phosphofructokinase (AID 485368); further: potency means the concentration at half of the fitted maximal effect
ATP-dependent 6-phosphofructokinase (Trypanosoma brucei brucei), sequence (O15648 whole entry, looked up): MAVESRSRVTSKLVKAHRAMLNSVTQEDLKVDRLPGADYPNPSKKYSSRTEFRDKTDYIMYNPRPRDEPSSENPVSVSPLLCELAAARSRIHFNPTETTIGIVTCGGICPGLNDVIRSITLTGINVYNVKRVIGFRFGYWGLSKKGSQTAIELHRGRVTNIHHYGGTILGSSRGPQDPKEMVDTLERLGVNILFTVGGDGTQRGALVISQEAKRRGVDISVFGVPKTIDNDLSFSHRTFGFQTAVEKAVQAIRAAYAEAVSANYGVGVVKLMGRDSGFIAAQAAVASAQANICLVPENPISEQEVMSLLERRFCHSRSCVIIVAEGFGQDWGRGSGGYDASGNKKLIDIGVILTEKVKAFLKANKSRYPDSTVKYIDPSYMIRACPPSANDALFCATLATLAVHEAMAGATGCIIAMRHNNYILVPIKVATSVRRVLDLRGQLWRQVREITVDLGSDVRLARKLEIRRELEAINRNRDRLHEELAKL
Summary of the method: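 Steps: substrate mix (0.5 mM F6P, 0.1 mM ATP, MgCl2, TEA pH 8.0); compound; 1.25 nM T. brucei PFK; 45 min RT; ATP depletion 10 min; ADP-to-ATP detection 10 min; luminescence read; curve fitting and classification.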

[13] = Quantitative high throughput screen for delayed death inhibitors of the malarial parasite plastid, 96 hour incubation (AID 488745); further: series mostly up to about 29 µM; nearly all actives have a fitted effect of over 70% in size
Summary of the method: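 Luciferase-expressing P. falciparum in erythrocytes (2% hematocrit, 0.1% parasitemia) incubated with compound for 96 h at 37 C, 5% CO2, in RPMI 1640 with 0.5% Albumax. Growth inhibition read as decreased luminescence.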

[14] = Quantitative high throughput screen for delayed death inhibitors of the malarial parasite plastid, 48 hour incubation (AID 488752); further: nearly all actives have a fitted effect of over 65% in size
Summary of the method: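 Erythrocytes infected with firefly luciferase-expressing P. falciparum (2% hematocrit, 0.1% parasitemia) cultured with compound for 48 h at 37 C, 5% CO2, in RPMI 1640/0.5% Albumax. Growth inhibition read as loss of luminescence.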

[15] = biological target: RecQ-like DNA helicase BLM (Homo sapiens) (UniProt P54132); assay: qHTS Validation Assay for Inhibitors of Bloom's syndrome helicase (BLM) (AID 2364)
RecQ-like DNA helicase BLM (Homo sapiens), sequence (P54132 whole entry, looked up): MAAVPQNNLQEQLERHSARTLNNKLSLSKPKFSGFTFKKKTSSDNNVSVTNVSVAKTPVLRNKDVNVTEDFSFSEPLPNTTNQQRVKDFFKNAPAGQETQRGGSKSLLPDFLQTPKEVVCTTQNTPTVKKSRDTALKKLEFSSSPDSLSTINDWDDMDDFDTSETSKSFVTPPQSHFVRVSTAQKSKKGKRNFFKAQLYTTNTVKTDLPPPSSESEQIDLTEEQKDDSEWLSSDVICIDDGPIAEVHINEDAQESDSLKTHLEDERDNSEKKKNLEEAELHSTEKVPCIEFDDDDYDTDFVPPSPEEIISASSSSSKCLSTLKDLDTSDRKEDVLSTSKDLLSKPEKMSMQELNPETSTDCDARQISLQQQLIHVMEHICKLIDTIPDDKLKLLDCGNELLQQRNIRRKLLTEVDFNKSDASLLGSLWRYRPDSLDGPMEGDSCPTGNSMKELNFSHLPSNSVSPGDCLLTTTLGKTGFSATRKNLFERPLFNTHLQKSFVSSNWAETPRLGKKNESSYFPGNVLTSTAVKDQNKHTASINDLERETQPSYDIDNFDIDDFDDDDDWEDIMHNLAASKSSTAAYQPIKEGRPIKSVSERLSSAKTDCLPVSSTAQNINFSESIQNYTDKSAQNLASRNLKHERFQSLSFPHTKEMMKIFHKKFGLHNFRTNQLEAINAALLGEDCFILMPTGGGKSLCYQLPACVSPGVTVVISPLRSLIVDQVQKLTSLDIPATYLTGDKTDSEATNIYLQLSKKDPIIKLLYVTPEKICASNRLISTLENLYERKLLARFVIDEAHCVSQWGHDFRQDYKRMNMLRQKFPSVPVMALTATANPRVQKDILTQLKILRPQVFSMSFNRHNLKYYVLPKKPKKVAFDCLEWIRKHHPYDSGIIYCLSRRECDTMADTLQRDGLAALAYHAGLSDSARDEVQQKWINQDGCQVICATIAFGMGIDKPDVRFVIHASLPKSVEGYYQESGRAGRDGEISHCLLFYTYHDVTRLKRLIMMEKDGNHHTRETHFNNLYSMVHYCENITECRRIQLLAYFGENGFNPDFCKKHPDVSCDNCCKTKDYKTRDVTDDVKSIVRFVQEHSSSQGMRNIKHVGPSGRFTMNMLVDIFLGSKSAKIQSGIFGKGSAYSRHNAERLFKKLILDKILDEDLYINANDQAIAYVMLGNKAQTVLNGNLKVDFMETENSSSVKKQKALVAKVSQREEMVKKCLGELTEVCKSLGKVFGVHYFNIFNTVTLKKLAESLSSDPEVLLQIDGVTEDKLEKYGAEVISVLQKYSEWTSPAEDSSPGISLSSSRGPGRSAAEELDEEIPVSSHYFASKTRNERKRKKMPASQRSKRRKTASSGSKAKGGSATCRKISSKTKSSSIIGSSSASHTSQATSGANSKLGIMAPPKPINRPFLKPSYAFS
Summary of the method: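 Forked 20-bp duplex substrate (200 nM, TAMRA/BHQ-2) plus 2 mM ATP added after 15 min compound preincubation with 50 nM enzyme, pH 8.0, poly(dI-dC) 2.5 ug/ml. Strand separation followed by fluorescence (525/598 nm) over 2 h, normalized to enzyme-free and DMSO controls.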

[16] = qHTS Validation Assay to Find Inhibitors of Chronic Active B-Cell Receptor Signaling (AID 485345; active means well fitted curve in the direction sought with a large enough effect in the main read-out, with a control signal flat, not every such curve was filed as active)
Summary of the method: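 Read-out: ratio of filter-corrected green (IkappaBalpha fusion) to red (native) luciferase signal in doxycycline-induced TMD8 cells after 4 h at 37C. Titration spanned 46 uM–3 nM; Data were normalised to basal cells and 10 uM MG-132 wells.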

[17] = biological target: Beta-2 adrenergic receptor (Homo sapiens) (UniProt P07550); assay: qHTS validation assay of beta-arrestin-biased ligands of beta2-adrenergic receptor (AID 485366)
Beta-2 adrenergic receptor (Homo sapiens), sequence (P07550 whole entry, looked up): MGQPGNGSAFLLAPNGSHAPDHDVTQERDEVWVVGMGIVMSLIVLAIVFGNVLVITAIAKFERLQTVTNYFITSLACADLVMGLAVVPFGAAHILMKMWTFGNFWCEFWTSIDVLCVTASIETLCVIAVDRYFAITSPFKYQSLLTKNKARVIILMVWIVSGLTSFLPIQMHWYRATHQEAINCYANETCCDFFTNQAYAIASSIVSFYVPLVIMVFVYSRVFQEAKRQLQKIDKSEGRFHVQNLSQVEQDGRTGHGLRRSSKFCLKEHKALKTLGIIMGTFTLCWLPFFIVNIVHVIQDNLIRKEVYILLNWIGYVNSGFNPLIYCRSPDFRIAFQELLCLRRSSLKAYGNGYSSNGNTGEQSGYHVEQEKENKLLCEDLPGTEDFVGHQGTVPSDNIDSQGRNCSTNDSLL
Summary of the method: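 Arrestin-recruitment (Tango) reporter: ligand-bound beta2-AR recruits beta-arrestin, releasing tTA, which upregulates luciferase. Titrations of up to 46 microM incubated 18 hr at 37 degrees C before luminescent readout.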

[18] = qHTS for differential inhibitors of proliferation of Plasmodium falciparum line HB3 (AID 1886); conditions: Potency: Plasmodium falciparum HB3 proliferation inhibition;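 further: parasites grown with compound for 72 h before SYBR Green readout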; further: potency means the concentration at half of the fitted maximal effect
[19] = qHTS Assay for Modulators of Human Peripheral Myelin Protein 22 (PMP22) Expression/Activity (AID 1967; active means well fitted curve in the direction sought with a large enough effect in the signal ratio; the % refers to the signal ratio)
Summary of the method: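 Mouse MSC80 Schwann cells carrying Pmp22 promoter–green click beetle luciferase plus EF-alpha–red luciferase control, dosed 24 h at 37 °C. Dual-filter luminescence, overlap-corrected; %Activity from green/red ratio normalised to untreated cells, concentration-response curves fitted.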

Measured: Potency

CNCC(O)c1ccc(O)c(O)c1 (stereo not drawn)
inactive: [1] | [3] | [4] | [5] | [6] | [7] | [8] | [9] | [10] | [11] | [12] | [13] | [14]
active: [2] 14.1 µM

CC1=C(CC(=O)O)c2cc(F)ccc2/C1=C\c1ccc(S(C)(=O)=O)cc1
inactive: [1] | [3] | [15] | [5] | [6] | [7] | [8] | [9] | [10] | [11] | [16] | [17] | [12] | [14]

CC(=O)OCC(=O)[C@@]1(O)CC[C@H]2[C@@H]3CCC4=CC(=O)CC[C@]4(C)[C@H]3C(=O)C[C@@]21C
inactive: [1] | [18] | [3] | [5] | [6] | [7] | [8] | [9] | [10] | [11] | [16] | [17] | [12] | [13] | [14]

CN(C)CCOC(C)(c1ccccc1)c1ccccn1 (stereo not drawn)
active: [1] 10 µM | [2] 3.55 µM
inactive: [18] | [3] | [5] | [6] | [7] | [8] | [9] | [10] | [11] | [16] | [17] | [12] | [13] | [14]

C=Cc1c(C)c2cc3[nH]c(cc4nc(cc5nc(cc1[nH]2)C(C)=C5CCC(=O)O)C(CCC(=O)O)=C4C)c(C)c3C=C
active: [12] 19 µM
inactive: [1] | [2] | [18] | [19] | [15] | [5] | [6] | [7] | [8] | [10] | [11] | [16] | [17] | [13] | [14]

CN(C)CC[C@@H](c1ccc(Cl)cc1)c1ccccn1
active: [1] 3.98 µM | [2] 1 µM
inactive: [18] | [3] | [5] | [6] | [7] | [8] | [9] | [10] | [11] | [16] | [17] | [13] | [14]

NC(=O)c1ncn([C@@H]2O[C@H](CO)[C@@H](O)[C@H]2O)n1
inactive: [1] | [18] | [3] | [15] | [5] | [6] | [7] | [8] | [9] | [10] | [11] | [16] | [17] | [12] | [14]

CC(CN1c2ccccc2Sc2ccccc21)N(C)C (stereo not drawn)
active: [1] 5.01 µM | [2] 2.24 µM | [18] 11.2 µM
inactive: [3] | [5] | [6] | [9] | [10] | [11] | [16] | [17] | [14]

NC(N)=NCCC[C@H](N)C(=O)O
inactive: [1] | [2] | [18] | [3] | [15] | [5] | [6] | [7] | [8] | [9] | [10] | [11] | [16] | [17] | [13] | [14]

O=C1N=C(O)CN1/N=C/c1ccc(-c2ccc([N+](=O)[O-])cc2)o1
active: [2] 7.08 µM
inactive: [1] | [5] | [6] | [7] | [8] | [9] | [10] | [11] | [16] | [17]

CCCn1cnc2c1c(=O)n(CCCCC(C)=O)c(=O)n2C
active: [2] 12.6 µM
inactive: [1] | [3] | [5] | [6] | [7] | [8] | [9] | [10] | [11] | [17] | [12] | [13] | [14]
